Mito fusion yeast – mitochondrial division inhibition or fusion activation | 0.23% of 320,000 active | Potency, µM (doses to about 46.1 µM), usual class: activators | S. cerevisiae fusion-defective mutant growth rescue, CellTiterGlo 48 h; also: nearly all actives have a fitted effect of over 45% in size
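Temperature-sensitive fusion-defective S. cerevisiae (e.g. fzo1-1, mgm1-5) were grown with compound in YPEG medium (3% ethanol, 3% glycerol) for 48 hours at 37C. Growth rescue was measured as viability by CellTiterGlo luminescence after 10 minutes at ambient.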
BCR signal inh – inhibitors of chronic active B-cell receptor signaling | Potency, µM (top dose mostly 46.1 µM), actives largely listed as inhibitors | AID 493014 | ABC-DLBCL IkBa-CBG/CBR reporter, luminescence ratio, 4 h | 0.05% of 340,000 active; active = well fitted inhibition curve with a large enough effect in the signal ratio, with a control signal flat, not every such curve was filed as active; inconclusive = small, poorly fitted or top-dose-only effect, or effect the other way, or a change in a side signal; the % refers to the signal ratio
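Compounds up to 46 uM were incubated four hours with TMD8 cells whose green CBG68 luciferase is fused to IkappaBalpha; red CBR luminescence normalised the signal, and concentration-effect curves were fitted to fusion, red and ratio data.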
a7 integrin act – activators of alpha7 integrin expression for muscular dystrophy; alpha7betagal myoblasts, beta-gal FDG fluorescence, 48 h; Potency, µM (titrated, usually from 38.3 µM), usual class: activators; 0.064% of 350,000 active; also: nearly all actives have a fitted effect of over 60% in size
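alpha7betagal+/- myoblasts (passage 13, 250/well) treated 48 h at 37C with compounds at 1:260 dilution of DMSO stock. Lysed, then beta-galactosidase activity read as FDG fluorescence (ex 480/em 540) after 30 min, with pre-read for autofluorescence.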
Gal4-VP16 FLuc – counter-screen for ROR gamma inhibitors: Gal4-VP16 reporter. Drosophila S2 Gal4-VP16 UAS-luciferase, luminescence, 20 h. Potency, µM (series often up to 53.6 µM), usual class: inhibitors. 3.5% of 310,000 active. AID 2546;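 also: Gal4-VP16 expression switched on by copper sulfate through the metallothionein promoter; nearly all actives have a fitted effect of over 50% in size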
uPA surface inh – blocks generation of uPA at the cell surface | cell surface uPA generation assay, qHTS | Potency, µM (top dose mostly 38.3 µM), hits mostly inhibitors | 0.31% of 330,000 active | AID 540303; active = well fitted inhibition curve with a large enough effect; inconclusive = small, poorly fitted or top-dose-only effect; inactive = no such curve, though single readings can be large or run the other way; tested in mouse RAW 264.7 cells; also: nearly all actives have a fitted effect of over 55% in size
RORgamma inh – ROR gamma (mouse) transcription inhibition; P51450; Drosophila S2 Gal4-RORgamma UAS-luciferase reporter, 20 h; Potency, µM (highest dose often 53.6 µM), hits mostly inhibitors; 5.4% of 310,000 active; also: nearly all actives have a fitted effect of over 60% in size
Target sequence (P51450 whole entry, looked up, the tested form may be a part): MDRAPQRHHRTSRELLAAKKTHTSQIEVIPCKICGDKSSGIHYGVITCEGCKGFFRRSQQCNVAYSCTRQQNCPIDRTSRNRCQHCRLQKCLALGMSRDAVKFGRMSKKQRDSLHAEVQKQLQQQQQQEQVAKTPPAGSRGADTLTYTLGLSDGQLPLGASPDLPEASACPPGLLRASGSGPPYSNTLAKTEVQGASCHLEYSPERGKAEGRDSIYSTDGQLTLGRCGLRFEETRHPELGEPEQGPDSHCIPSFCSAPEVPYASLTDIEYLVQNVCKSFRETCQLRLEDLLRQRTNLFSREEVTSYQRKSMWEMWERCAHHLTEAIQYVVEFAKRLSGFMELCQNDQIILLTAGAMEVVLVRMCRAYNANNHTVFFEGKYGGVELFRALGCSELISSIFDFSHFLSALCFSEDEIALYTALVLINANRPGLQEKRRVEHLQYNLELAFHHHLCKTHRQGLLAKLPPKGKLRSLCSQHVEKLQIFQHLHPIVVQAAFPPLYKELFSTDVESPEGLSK
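Luminescence from a UAS-regulated Photinus luciferase reporter in stably transfected Drosophila Schneider cells is measured; decreased signal marks ROR gamma inhibition. Fusion expression is induced by 700 uM copper sulfate for 20 hr.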
Each line names hits and unclear results; the compound was inactive in the other large screens. Most compounds without a hit are left out; they make up all but 5.5% or so of the library. Unless noted, calls follow the shape of the dose curve; as a rule, active = well fitted curve in the direction sought with a large enough effect; inconclusive = small, poorly fitted or top-dose-only effect, or another doubt; inactive = no such curve, though single readings can be large; an effect the other way counts as inactive or inconclusive.

O=C(CSCc1c(F)cccc1Cl)NCCc1ccccc1	BCR signal inh inconclusive
O=C(Cc1ccccc1)N/N=C/c1ccc2cccc(O)c2n1	Gal4-VP16 FLuc inconclusive, RORgamma inh 7.94µM
Cc1ccc(N/N=C(/Sc2nnnn2-c2ccccc2)C(=O)c2ccccc2)cc1	Mito fusion yeast inconclusive, Gal4-VP16 FLuc inconclusive, RORgamma inh 10µM
O=C(NCc1cccnc1)c1nc(-c2ccccc2)n(-c2ccccc2)n1	BCR signal inh inconclusive
CC(=O)N1C[C@H]2CON(C)[C@H]2C[C@H]1c1cccc(N2CCOCC2)c1	none (no result: Mito fusion yeast, BCR signal inh, Gal4-VP16 FLuc, uPA surface inh, RORgamma inh)
C=C1CC2(CC(c3ccccc3)OC(c3ccccc3)C2)OC1=O (stereo unspecified)	none (no result: Mito fusion yeast, BCR signal inh, Gal4-VP16 FLuc, RORgamma inh)
CCN(CC)CCn1c(NC(=O)c2ccccc2O)nc2ccccc21	BCR signal inh inconclusive, Gal4-VP16 FLuc 5µM, uPA surface inh inconclusive, RORgamma inh 2.5µM
Cc1nc([N+](=O)[O-])c(Br)n1CC(=O)c1ccc(Br)cc1	BCR signal inh inconclusive, Gal4-VP16 FLuc inconclusive, RORgamma inh 11µM
O=C(O)CCCN1C(=O)/C(=C/c2ccncc2)SC1=S	BCR signal inh inconclusive, Gal4-VP16 FLuc 10µM, RORgamma inh 8.9µM
Cc1nnc(SC(C)C(=O)Nc2ncc(Cl)cc2Cl)n1Cc1ccccc1 (stereo unspecified)	Gal4-VP16 FLuc 28.2µM, RORgamma inh inconclusive
CCc1ccc2nc(N(CCCN(C)C)C(=O)c3ccc(S(=O)(=O)N4CCCC4)cc3)sc2c1	none
OCC[C@H]1C[C@@H](O)[C@H](O)[C@@]2(CCc3ccccc3O2)O1	none (no result: Gal4-VP16 FLuc, RORgamma inh)
O=[N+]([O-])c1nn(-c2ccccc2)n(O)c1=NCCc1ccccc1	Mito fusion yeast 17.8µM
CCN(CC)S(=O)(=O)c1cccc(C(=O)NC2CCCCC2)c1	RORgamma inh inconclusive
FC(F)(F)c1ccccc1-c1cc(NCCN2CCOCC2)ncn1	none (no result: Mito fusion yeast, BCR signal inh, a7 integrin act, uPA surface inh)
COC(=O)CSc1nc2ccc(C)cc2[nH]1	none
S=C(NCCc1ccncc1)Nc1cccc2ccccc12	Gal4-VP16 FLuc inconclusive, RORgamma inh 10µM
CCOC(=O)c1ccc(-c2c(-c3ccccc3OC)sc3cc4c(cc23)OCO4)cc1F	uPA surface inh 5.62µM (no result: Gal4-VP16 FLuc, RORgamma inh)
CSCCC(NS(=O)(=O)c1cccc(C(F)(F)F)c1)C(=O)N(C)CCOc1ccc(Cl)cc1 (stereo unspecified)	Mito fusion yeast inconclusive, BCR signal inh inconclusive, uPA surface inh inconclusive (no result: Gal4-VP16 FLuc, RORgamma inh)
O=C1c2ccccc2C(=O)c2c1cccc2N1CCCC1	Gal4-VP16 FLuc inconclusive, RORgamma inh 11µM
Cc1ccc(C(=O)OCC(=O)Nc2cc(C(C)(C)C)nn2-c2ccccc2)c(O)c1	BCR signal inh inconclusive (no result: Gal4-VP16 FLuc, RORgamma inh)
Cc1cccc(N2C(=O)CCC2=O)c1	BCR signal inh inconclusive
Cc1nnc(NC(=O)c2ccc(S(=O)(=O)N(C)Cc3ccccc3)cc2)o1	Gal4-VP16 FLuc 0.56µM, RORgamma inh 0.2µM
COc1cc2oc3ccc(C#Cc4ccc(N)cc4)cc3c(=O)c2cc1OC	none (no result: Mito fusion yeast, BCR signal inh, Gal4-VP16 FLuc, RORgamma inh)
COc1ccccc1-c1cc(C(=O)N/N=C\c2cnn(C)c2C)c2ccccc2n1	RORgamma inh inconclusive
CCCCCCCc1cc2c(cn1)=C(OC)C(C)(OC(C)=O)C(=O)C=2Cl (stereo unspecified)	none (no result: Mito fusion yeast, BCR signal inh, a7 integrin act, uPA surface inh)
Cc1ccn2c(NC3CCCCC3)c(-c3cccc(SC4CCCCC4)c3)nc2c1	none (no result: Mito fusion yeast, Gal4-VP16 FLuc, RORgamma inh)
O=C(C[C@H]1C/C=C\CC[C@@H](Cc2ccc(F)cc2)C(=O)O[C@H](c2ccccc2)CNC1=O)N[C@H](CO)Cc1ccccc1	none (no result: Mito fusion yeast, Gal4-VP16 FLuc, RORgamma inh)
O=C(NNC(=S)NCc1ccco1)c1ccccc1Br	RORgamma inh 0.891µM
Cc1ccc(C(=O)NC(=S)NNC(=O)c2cccc([N+](=O)[O-])c2)cc1	Gal4-VP16 FLuc 7.08µM, RORgamma inh 4.47µM
CCn1cc(Cl)c(C(=O)N2N=C(c3ccc4ccccc4c3)CC2c2ccccc2O)n1 (stereo unspecified)	Mito fusion yeast inconclusive, BCR signal inh inconclusive, Gal4-VP16 FLuc 16µM, RORgamma inh inconclusive
N#C/C(=N\Nc1ccc(Cl)cc1)C(=O)c1ccccc1	Mito fusion yeast inconclusive, BCR signal inh inconclusive, Gal4-VP16 FLuc inconclusive, RORgamma inh inconclusive
CCc1ccc2[nH]c(O)c(N=NC3=NC(=O)CS3)c2c1	BCR signal inh inconclusive, a7 integrin act inconclusive
CC1=CC(C)(C)NC(=S)N1c1ccc([N+](=O)[O-])cc1	none (no result: Mito fusion yeast, BCR signal inh, Gal4-VP16 FLuc, RORgamma inh)
CCOC(=O)c1c(NC(=O)CNC2CCCCC2)sc(C)c1C	BCR signal inh inconclusive, RORgamma inh 1.41µM

Assay outcomes (PubChem BioAssay)
